According to PubChem BioAssay AID1159580 (chemical genetic matrix, 2015):
The campaign covered roughly 5,500 compounds. About 2,000 (36%) were called active. About 18% were inconclusive and are not listed. No stated cut-off is given here; in the data, active means normalized growth mostly below about 0.91 (no sharp cut-off); inconclusive means no clear call, values can overlap the other calls; inactive means mostly above about 0.92. The list shows a part of the results.

Assay: chemical genetic growth profiling, strain panel (AID 1159580);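 further: tested at 20 µM; growth read once vehicle control cultures reached saturation at 30 °C; 1 = growth at the plate median or of vehicle wells; lower values mean less growth of the strain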
Conditions: growth OD
[1] = S. cerevisiae deletion strains, locus YAL013W, strain DEP1, hits give low values
[2] = S. cerevisiae deletion strains, locus YNL128W, strain TEP1, hits give low values
[3] = S. cerevisiae deletion strains, locus YPL241C, strain CIN2, hits give low values
[4] = S. cerevisiae deletion strains, locus YBR021W, strain FUR4, hits give low values
[5] = S. cerevisiae deletion strains, locus YBR229C, strain ROT2, hits give low values
[6] = S. cerevisiae deletion strains, locus YCL029C, strain bik1, hits give low values
[7] = S. cerevisiae deletion strains, locus YDL035C, strain GPR1, hits give low values
[8] = S. cerevisiae deletion strains, locus YDL074C, strain BRE1, hits give low values
[9] = S. cerevisiae deletion strains, locus YDL101C, strain DUN1, hits give low values
[10] = S. cerevisiae deletion strains, locus YDL134C, strain PPH21, hits give low values
[11] = S. cerevisiae deletion strains, locus YDL185W, strain tfp1, hits give low values
[12] = S. cerevisiae deletion strains, locus YDL192W, strain arf1, hits give low values
[13] = S. cerevisiae deletion strains, locus YDR101C, strain arx1, hits give low values
[14] = S. cerevisiae deletion strains, locus YDR150W, strain NUM1, hits give low values
[15] = S. cerevisiae deletion strains, locus YDR162C, strain NBP2, hits give low values
[16] = S. cerevisiae deletion strains, locus YDR318W, strain mcm21, hits give low values
[17] = S. cerevisiae deletion strains, locus YDR388W, hits give low values
[18] = S. cerevisiae deletion strains, locus YDR502C, strain sam2, hits give low values
[19] = S. cerevisiae deletion strains, locus YEL061C, strain CIN8, hits give low values
[20] = S. cerevisiae deletion strains, locus YER110C, hits give low values
[21] = S. cerevisiae deletion strains, locus YER155C, strain BEM2, hits give low values
[22] = S. cerevisiae deletion strains, locus YER167W, strain BCK2, hits give low values
[23] = S. cerevisiae deletion strains, locus YGL078C, strain dbp3, hits give low values
[24] = S. cerevisiae deletion strains, locus YGL086W, strain mad1, hits give low values
[25] = S. cerevisiae deletion strains, locus YGL248W, strain PDE1, hits give low values
[26] = S. cerevisiae deletion strains, locus YGR078C, strain PAC10, hits give low values
[27] = S. cerevisiae deletion strains, locus YGR135W, strain pre9, hits give low values
[28] = S. cerevisiae deletion strains, locus YGR229C, strain SMI1, hits give low values
[29] = S. cerevisiae deletion strains, locus YGR252W, strain gcn5, hits give low values
[30] = S. cerevisiae deletion strains, locus YHR030C, strain SLT2, hits give low values
[31] = S. cerevisiae deletion strains, locus YHR079C, strain IRE1 (second series), hits give low values
[32] = S. cerevisiae deletion strains, locus YHR094C, strain hxt1, hits give low values
[33] = S. cerevisiae deletion strains, locus YHR129C, strain ARP1, hits give low values
[34] = S. cerevisiae deletion strains, locus YHR200W, strain rpn10, hits give low values
[35] = S. cerevisiae deletion strains, locus YIL066C, strain RNR3, hits give low values
[36] = S. cerevisiae deletion strains, locus YIL073C, strain SPO22, hits give low values
[37] = S. cerevisiae deletion strains, locus YIL125W, strain kgd1, hits give low values
[38] = S. cerevisiae deletion strains, locus YIR030C, strain dcg1, hits give low values
[39] = S. cerevisiae deletion strains, locus YJL095W, strain BCK1, hits give low values
[40] = S. cerevisiae deletion strains, locus YJL134W, strain LCB3, hits give low values
[41] = S. cerevisiae deletion strains, locus YJL168C, strain set2, hits give low values
[42] = S. cerevisiae deletion strains, locus YJL187C, strain SWE1 (second series), hits give low values
[43] = S. cerevisiae deletion strains, locus YJR043C, strain POL32, hits give low values
[44] = S. cerevisiae deletion strains, locus YJR075W, strain HOC1, hits give low values
[45] = S. cerevisiae deletion strains, locus YKL009W, strain mrt4, hits give low values
[46] = S. cerevisiae deletion strains, locus YKL068W, hits give low values
[47] = S. cerevisiae deletion strains, locus YKL085W, strain MDH1 (second series), hits give low values
[48] = S. cerevisiae deletion strains, locus YKL085W, strain MDH1, hits give low values
[49] = S. cerevisiae deletion strains, locus YKL190W, strain CNB1, hits give low values
[50] = S. cerevisiae deletion strains, locus YKR001C, strain vps1, hits give low values
[51] = S. cerevisiae deletion strains, locus YLR039C, strain RIC1, hits give low values
[52] = S. cerevisiae deletion strains, locus YLR058C, strain SHM2, hits give low values
[53] = S. cerevisiae deletion strains, locus YLR102C, strain apc9, hits give low values
[54] = S. cerevisiae deletion strains, locus YLR262C, strain YPT6, hits give low values
[55] = S. cerevisiae deletion strains, locus YLR268W, strain sec22, hits give low values
[56] = S. cerevisiae deletion strains, locus YLR330W, strain CHS5, hits give low values
[57] = S. cerevisiae deletion strains, locus YLR342W, strain FKS1 (second series), hits give low values
[58] = S. cerevisiae deletion strains, locus YLR371W, strain rom2, hits give low values
[59] = S. cerevisiae deletion strains, locus YLR418C, strain cdc73, hits give low values
[60] = S. cerevisiae deletion strains, locus YML016C, strain PPZ1, hits give low values
[61] = S. cerevisiae deletion strains, locus YML032C, strain rad52, hits give low values
[62] = S. cerevisiae deletion strains, locus YML124C, strain tub3, hits give low values
[63] = S. cerevisiae deletion strains, locus YMR078C, strain ctf18, hits give low values
[64] = S. cerevisiae deletion strains, locus YMR223W, strain ubp8, hits give low values
[65] = S. cerevisiae deletion strains, locus YMR263W, strain SAP30, hits give low values
[66] = S. cerevisiae deletion strains, locus YMR307W, strain GAS1, hits give low values
[67] = S. cerevisiae deletion strains, locus YNL067W, strain RPL9B, hits give low values
[68] = S. cerevisiae deletion strains, locus YNL153C, strain GIM3, hits give low values
[69] = S. cerevisiae deletion strains, locus YNL233W, strain BNI4, hits give low values
[70] = S. cerevisiae deletion strains, locus YNL250W, strain rad50, hits give low values
[71] = S. cerevisiae deletion strains, locus YNL271C, strain bni1, hits give low values
[72] = S. cerevisiae deletion strains, locus YNL298W, strain CLA4, hits give low values
[73] = S. cerevisiae deletion strains, locus YNL307C, strain MCK1, hits give low values
[74] = S. cerevisiae deletion strains, locus YNL322C, strain KRE1, hits give low values
[75] = S. cerevisiae deletion strains, locus YNR052C, strain pop2, hits give low values
[76] = S. cerevisiae deletion strains, locus YOL006C, strain TOP1, hits give low values
[77] = S. cerevisiae deletion strains, locus YOL012C, strain htz1
[78] = S. cerevisiae deletion strains, locus YOL147C, strain pex11, hits give low values
[79] = S. cerevisiae deletion strains, locus YOR061W, strain CKA2, hits give low values
[80] = S. cerevisiae deletion strains, locus YOR069W, strain VPS5, hits give low values
[81] = S. cerevisiae deletion strains, locus YOR136W, strain idh2, hits give low values
[82] = S. cerevisiae deletion strains, locus YOR144C, strain elg1, hits give low values
[83] = S. cerevisiae deletion strains, locus YOR184W, strain ser1, hits give low values
[84] = S. cerevisiae deletion strains, locus YOR316C, strain cot1, hits give low values
[85] = S. cerevisiae deletion strains, locus YPL055C, strain LGE1, hits give low values
[86] = S. cerevisiae deletion strains, locus YPR119W, strain clb2, hits give low values
[87] = S. cerevisiae deletion strains, locus YPR141C, strain kar3, hits give low values
[88] = S. cerevisiae deletion strains, locus YPR163C, strain tif3, hits give low values
[89] = S. cerevisiae deletion strains, locus YPR167C, strain met16, hits give low values
[90] = S. cerevisiae deletion strains, strain wtn01, hits give low values
[91] = S. cerevisiae strains, strain wild type, hits give low values

Measured: normalized growth

Nc1ncn(C2OC(CO)C(O)C2O)c(=O)n1 (configuration not stated)
inactive: [1] 1.02 | S. cerevisiae deletion strains, locus YAL040C, strain CLN3, hits give low values 0.999 | S. cerevisiae deletion strains, locus YCL061C, strain MRC1 (second series), hits give low values 0.999 | S. cerevisiae deletion strains, locus YER002W, strain NOP16, hits give low values 0.997 | [2] 0.994 | S. cerevisiae deletion strains, locus YNL175C, strain NOP13, hits give low values 0.992 | S. cerevisiae deletion strains, locus YNL197C, strain WHI3, hits give low values 1.01 | S. cerevisiae deletion strains, locus YNL224C, strain SQS1, hits give low values 0.988 | S. cerevisiae deletion strains, locus YOR083W, strain WHI5 (second series), hits give low values 1 | [3] 1

NCCCCCCNS(=O)(=O)c1cccc2c(Cl)cccc12
inactive: [1] 1 | [4] 1 | [5] 0.982 | [6] 0.983 | [7] 0.989 | [8] 1.02 | [9] 0.991 | [10] 0.985 | [11] 0.986 | [12] 0.996 | [13] 0.997 | [14] 0.987 | [15] 1.01 | [16] 0.973 | [17] 0.99 | [18] 0.984 | [19] 0.995 | [20] 0.99 | [21] 1.01 | [22] 0.979 | [23] 0.998 | [24] 0.958 | [25] 0.968 | [26] 1 | [27] 0.988 | [28] 1.01 | [29] 0.908 | [30] 0.989 | [31] 0.978 | [32] 1 | [33] 1 | [34] 0.979 | [35] 0.996 | [36] 0.957 | [37] 0.997 | [38] 0.992 | [39] 0.988 | [40] 0.995 | [41] 0.994 | [42] 0.993 | [43] 0.971 | [44] 1.02 | [45] 0.953 | [46] 0.999 | [47] 0.991 | [48] 0.991 | [49] 0.996 | [50] 0.983 | [51] 1.01 | [52] 0.988 | [53] 1 | [54] 1.02 | [55] 0.999 | [56] 0.997 | [57] 0.935 | [58] 0.993 | [59] 1 | [60] 0.989 | [61] 0.961 | [62] 0.987 | [63] 0.98 | [64] 0.961 | [65] 1.01 | [66] 0.942 | [67] 1.01 | [2] 1.01 | [68] 1 | [69] 0.996 | [70] 0.981 | [71] 0.997 | [72] 0.983 | [73] 0.965 | [74] 0.995 | [75] 0.974 | [76] 0.955 | [77] 0.747 | [78] 0.994 | [79] 0.995 | [80] 0.988 | [81] 0.991 | [82] 0.993 | [83] 0.961 | [84] 0.986 | [85] 1.04 | [3] 0.998 | [86] 1 | [87] 0.999 | [88] 0.985 | [89] 0.986 | [90] 0.981 | [91] 0.997

Cc1ccc2c(c1)C1(C)CCCC(C)(C(=O)O)C1CC2 (configuration not stated)
inactive: [1] 0.982 | [4] 1.04 | [5] 0.972 | [6] 0.998 | [7] 0.99 | [8] 0.951 | [9] 0.975 | [10] 0.992 | [11] 0.95 | [12] 1 | [13] 1.01 | [14] 0.992 | [15] 0.907 | [16] 1.02 | [17] 1.01 | [18] 0.984 | [19] 0.993 | [20] 0.991 | [21] 1.01 | [22] 1.01 | [23] 0.96 | [24] 1.03 | [25] 0.994 | [26] 0.979 | [27] 0.96 | [28] 0.979 | [29] 1.06 | [30] 1.02 | [31] 1.01 | [32] 0.996 | [33] 1.01 | [34] 1.01 | [35] 0.994 | [36] 1.03 | [37] 0.986 | [38] 0.998 | [39] 1 | [40] 1.01 | [41] 1 | [42] 0.968 | [43] 1.05 | [44] 1.01 | [45] 0.999 | [46] 0.982 | [47] 0.997 | [48] 0.997 | [49] 0.989 | [50] 1.01 | [51] 0.862 | [52] 0.989 | [53] 0.989 | [54] 0.806 | [55] 0.965 | [56] 1 | [57] 1.06 | [58] 1.02 | [59] 0.967 | [60] 0.998 | [61] 1.03 | [62] 1 | [63] 0.994 | [64] 1.03 | [65] 0.973 | [66] 0.976 | [67] 0.974 | [2] 0.949 | [68] 0.957 | [69] 0.993 | [70] 0.972 | [71] 0.994 | [72] 0.968 | [73] 1.01 | [74] 0.997 | [75] 1.02 | [76] 0.956 | [77] 1.15 | [78] 1 | [79] 0.973 | [80] 1 | [81] 1.01 | [82] 1 | [83] 1.05 | [84] 0.999 | [85] 0.946 | [3] 0.997 | [86] 1 | [87] 0.939 | [88] 1 | [89] 0.995 | [90] 0.999 | [91] 0.993
